# Laboratory results as given in PubChem BioAssay AID781 (Emory University Molecular Libraries Screening Center, 2007).
# About 1,600 (0.73%) of roughly 220,000 compounds were called active. What follows is part of a selection rich in actives, with near analogues and random picks from the rest. Unmarked numbers belong to inactive results.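 Rule for the calls: active = inhibition above about 70% (limit read from the data); inactive = the rest.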
# Molecular target: 14-3-3 protein zeta/delta (Bos taurus) (UniProt P63103)
# Test: disruptors of 14-3-3 zeta phospho-Bad complex – biochemical, TR-FRET, bovine 14-3-3 zeta, primary screen (AID 781);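 note: 0% = full 14-3-3 plus peptide FRET controls and 100% = background without 14-3-3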
# Details: TR-FRET 14-3-3zeta/Dy647-pBad peptide displacement, 1 h; at 21.7 µM; stronger effect = higher value
# 14-3-3 protein zeta/delta (Bos taurus), sequence (P63103 whole entry, looked up): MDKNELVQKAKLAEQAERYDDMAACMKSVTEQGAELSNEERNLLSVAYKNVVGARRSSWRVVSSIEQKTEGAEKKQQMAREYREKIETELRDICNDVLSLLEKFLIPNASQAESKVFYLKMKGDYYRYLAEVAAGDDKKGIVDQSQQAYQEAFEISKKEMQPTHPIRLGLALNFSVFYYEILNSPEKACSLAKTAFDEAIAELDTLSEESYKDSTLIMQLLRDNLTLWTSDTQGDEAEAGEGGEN
row,Compound,inhibition
1,CN1CCN(Cc2ccc(OC(F)(F)F)cc2)CC1,78.5% (active)
2,Cc1ccsc1C(=O)C1CCCN(Cc2ccc(O)cc2)C1 (stereo not given),-11.4%
3,CN1CCN(Cc2ccccc2C(F)(F)F)CC1,70.1% (active)
4,CCC1(C)CC(CCNCc2ccc(N(C)C)cc2)(c2ccc(F)cc2)CCO1 (stereo not given),-2.86%
5,CC(C)Oc1cccc(C(=O)C2CCCN(C3CCOCC3)C2)c1 (stereo not given),-13%
6,Cc1ccc(CN2CCCC(C(=O)c3ccc4c(c3)OCO4)C2)cc1C (stereo not given),-6.26%
7,CC(C)c1ccc(OCC(=O)N2CCN(C)CC2)c(Br)c1,3.12%
8,O=C(Cc1ccccc1)N1CCN(C2CCCCCC2)CC1,27.6%
9,O=C(Cc1ccccc1[N+](=O)[O-])N1CCN(Cc2ccc3c(c2)OCO3)CC1,-4.2%
10,Cc1ccc(-n2c(O)c(C=NCC3CCCO3)c(=O)[nH]c2=O)c(C)c1 (stereo not given),5.29%
11,c1cc2c(cc1[C@H]1OC[C@H]3[C@@H]1CO[C@@H]3c1ccc3c(c1)OCO3)OCO2,-2.89%
12,Cc1cc(N2C(=O)C3CCCN3C2c2ccc(Cl)c(Cl)c2)no1 (stereo not given),5.89%
13,CC(C)CN1CCN(Cc2ccccc2C(F)(F)F)CC1CCO (stereo not given),-9.76%
14,CCCCC(=O)N/N=C/c1c(O)n(CCC2=CCCCC2)c(=O)[nH]c1=O,-15.6%
15,Fc1ccc(N2CCN(Cc3ccc4c(c3)OCO4)CC2)cc1,70.2% (active)
16,O=C(COc1ccc2ccccc2c1)N1CCN(Cc2ccncc2)CC1,87.2% (active)
17,Fc1cccc(F)c1CN1CCN(Cc2c(F)cccc2F)CC1,-4.69%
18,O=c1[nH]c(=O)n(CCc2ccc(F)cc2)c(O)c1/C=N/N1CCCCC1,-6.68%
19,O=c1[nH]c(=O)n(-c2ccccc2)c(O)c1C=NC12CN3CN(CN(C3)C1)C2,-5.55%
20,Fc1ccc(C2N3CCCN23)cc1 (stereo not given),-6.34%
21,COC(=O)N1C(c2ccccc2)C1c1ccccc1 (stereo not given),-6.04%
22,COc1ccc(CN2CCN(c3ccccc3F)CC2)c(OC)c1,52.2%
23,COc1ccccc1CN1CCN(C(=O)Cc2ccccc2)CC1,75.5% (active)
24,CN1CCN(C(=O)COc2ccc(C(C)(C)C)cc2Br)CC1,-3.25%
25,O=C1NC(=O)N(CCc2ccc(F)cc2)C(=O)/C1=C/C=C/c1ccccc1,4.29%
